Records with an inconclusive call do not appear. Calls of active or inactive are those of the source. Calls come from the whole dose curve; as a rule, active = well fitted curve in the direction sought with a large enough effect; inconclusive = small, poorly fitted or top-dose-only effect, or another doubt; inactive = no such curve, though single readings can be large; an effect the other way counts as inactive or inconclusive.
Columns and labels:
[1] = biological target: Rap guanine nucleotide exchange factor 3 (Homo sapiens) (UniProt O95398); assay: Confirmatory qHTS for agonist of cAMP-regulated guanine nucleotide exchange factor 3 (EPAC1) (AID 1645881);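 note: EPAC1 catalysed release of BODIPY-GDP from Rap1B seen as fluorescence loss; 100% = effect of cAMP agonist control; nearly all actives have a fitted effect of over 75% in size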
[2] = biological target: Rap guanine nucleotide exchange factor 4 (Homo sapiens) (UniProt Q8WZA2); assay: Confirmatory qHTS for agonist of cAMP-regulated guanine nucleotide exchange factor 4 (EPAC2) (AID 1645884);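 note: nucleotide exchange releases bodipy-GDP from Rap1 and this lowers its fluorescence; % is set by controls: 0 for no effect and ±100 for the full control effect; nearly all actives have a fitted effect of over 65% in size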
[3] = biological target: Rap guanine nucleotide exchange factor 4 (Homo sapiens) (UniProt Q8WZA2); assay: Confirmatory qHTS for antagonist of cAMP-regulated guanine nucleotide exchange factor 4 (EPAC2) (AID 1645885); note: nearly all actives have a fitted effect of over 25% in size; for activity change, negative = inhibition: % is set by controls: 0 for no effect and ±100 for the full control effect
[4] = biological target: Rap guanine nucleotide exchange factor 3 (Homo sapiens) (UniProt O95398); assay: Counterscreen qHTS for antagonist of cAMP-regulated guanine nucleotide exchange factor 3 (EPAC1) (AID 1645888);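 note: fluorescence loss as bound BODIPY-GDP is released from Rap1B; % of control where 0% means no effect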
In short: (§1)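 Measured: fluorescence of BODIPY-GDP bound to Rap1B, which falls as exchange proceeds. Conditions include 50 uM competing GDP, 5 and 30 min reads, and a later cAMP challenge for antagonist detection.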

[5] = biological target: Rap guanine nucleotide exchange factor 3 (Homo sapiens) (UniProt O95398); assay: Counterscreen qHTS for agonist of cAMP-regulated guanine nucleotide exchange factor 3 (EPAC1) (AID 1645889); note: % of control where 0% means no effect; nearly all actives have a fitted effect of over 40% in size
In short: as §1

Rap guanine nucleotide exchange factor 4 (Homo sapiens), sequence (Q8WZA2 whole entry, looked up): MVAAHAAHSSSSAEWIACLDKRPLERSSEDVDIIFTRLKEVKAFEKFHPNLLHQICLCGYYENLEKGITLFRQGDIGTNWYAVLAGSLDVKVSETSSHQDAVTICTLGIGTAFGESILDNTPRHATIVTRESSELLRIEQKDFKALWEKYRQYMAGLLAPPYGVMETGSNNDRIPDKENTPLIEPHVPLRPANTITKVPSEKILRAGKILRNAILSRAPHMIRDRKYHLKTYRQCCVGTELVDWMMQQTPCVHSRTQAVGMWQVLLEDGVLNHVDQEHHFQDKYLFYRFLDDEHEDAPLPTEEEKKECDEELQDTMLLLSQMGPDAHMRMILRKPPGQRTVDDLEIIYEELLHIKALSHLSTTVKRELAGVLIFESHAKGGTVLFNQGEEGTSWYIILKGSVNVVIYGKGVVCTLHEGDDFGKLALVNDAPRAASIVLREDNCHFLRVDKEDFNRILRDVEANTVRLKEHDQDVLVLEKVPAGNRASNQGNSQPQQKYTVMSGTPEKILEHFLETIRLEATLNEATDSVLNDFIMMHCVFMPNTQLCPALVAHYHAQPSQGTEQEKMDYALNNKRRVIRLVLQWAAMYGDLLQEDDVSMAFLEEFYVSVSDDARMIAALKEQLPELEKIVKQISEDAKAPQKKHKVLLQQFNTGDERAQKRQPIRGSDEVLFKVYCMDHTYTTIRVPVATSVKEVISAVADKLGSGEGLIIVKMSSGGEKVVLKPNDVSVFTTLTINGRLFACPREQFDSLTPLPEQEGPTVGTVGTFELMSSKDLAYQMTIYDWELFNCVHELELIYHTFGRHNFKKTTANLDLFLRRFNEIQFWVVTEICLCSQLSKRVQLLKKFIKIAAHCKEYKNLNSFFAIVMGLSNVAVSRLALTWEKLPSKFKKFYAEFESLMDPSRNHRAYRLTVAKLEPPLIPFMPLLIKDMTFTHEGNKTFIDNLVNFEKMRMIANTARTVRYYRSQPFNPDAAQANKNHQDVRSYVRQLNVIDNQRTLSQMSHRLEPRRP
Rap guanine nucleotide exchange factor 3 (Homo sapiens), sequence (O95398 whole entry, looked up): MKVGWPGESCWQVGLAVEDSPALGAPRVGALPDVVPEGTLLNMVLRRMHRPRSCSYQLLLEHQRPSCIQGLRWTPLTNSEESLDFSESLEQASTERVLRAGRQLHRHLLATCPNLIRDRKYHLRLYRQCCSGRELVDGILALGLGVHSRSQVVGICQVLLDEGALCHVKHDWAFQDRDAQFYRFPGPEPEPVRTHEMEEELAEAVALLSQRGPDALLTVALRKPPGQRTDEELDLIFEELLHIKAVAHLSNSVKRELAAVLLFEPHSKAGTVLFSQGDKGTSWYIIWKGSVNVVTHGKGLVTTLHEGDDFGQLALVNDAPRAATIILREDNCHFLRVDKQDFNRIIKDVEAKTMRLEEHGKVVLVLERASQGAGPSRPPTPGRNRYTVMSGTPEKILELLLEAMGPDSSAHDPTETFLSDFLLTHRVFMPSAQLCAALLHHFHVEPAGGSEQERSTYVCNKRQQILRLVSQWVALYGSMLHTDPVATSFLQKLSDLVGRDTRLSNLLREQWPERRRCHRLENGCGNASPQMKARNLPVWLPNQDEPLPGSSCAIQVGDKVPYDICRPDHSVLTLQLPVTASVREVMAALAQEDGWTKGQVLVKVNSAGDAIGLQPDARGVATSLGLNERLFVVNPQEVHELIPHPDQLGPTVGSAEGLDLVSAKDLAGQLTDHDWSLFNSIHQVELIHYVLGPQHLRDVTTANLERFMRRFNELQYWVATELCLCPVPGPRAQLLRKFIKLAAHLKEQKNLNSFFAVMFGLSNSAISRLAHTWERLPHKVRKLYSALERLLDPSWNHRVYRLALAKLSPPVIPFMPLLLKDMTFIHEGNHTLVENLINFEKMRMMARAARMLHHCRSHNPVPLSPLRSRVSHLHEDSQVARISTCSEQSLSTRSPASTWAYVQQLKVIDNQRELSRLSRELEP

O=C(CSc1nc(O)cc(=O)n1-c1ccccc1)Nc1ccc2c3c(cccc13)CC2
inactive: Potency [1] | activation [2] 0% [at 17.1 µM, percent relative to cAMP agonist control] | Potency [3] | activity change, negative = inhibition [4] -9.82% [at 30.8 µM]

O=C1Cc2ccccc2C(=O)N1CCc1ccccc1
inactive: Potency [1] | Potency [2] | Potency [3] | Potency [4]

CN(CCOc1ccc(Br)cc1)C(=O)CNC(=O)c1ccc2ccccc2c1
inactive: Potency [1] | activation [2] 0.226% [at 17.1 µM, percent relative to cAMP agonist control] | Potency [3] | activity change, negative = inhibition [4] -17.3% [at 30.8 µM]

CCOC(=O)c1cc2c(=O)n3ccccc3nc2n(Cc2ccco2)c1=NC(=O)c1c(F)cccc1Cl
inactive: Potency [1] | Potency [2] | Potency [3] | Potency [4]

COc1cc(/C=C2\SC(=O)N(c3cccc(Cl)c3)C2=O)cc([N+](=O)[O-])c1O
inactive: Potency [1] | Potency [2] | Potency [3] | Potency [4]

O=[N+]([O-])c1cc(Br)ccc1NS(=O)(=O)c1ccccc1
inactive: Potency [1] | activation [2] -2.03% [at 17.1 µM, percent relative to cAMP agonist control] | Potency [3] | activity change, negative = inhibition [4] -16.7% [at 30.8 µM]

Cc1cccc(-c2nc3c(cnn3-c3ccccc3)c(=O)n2-c2cccc(Cl)c2)c1
inactive: Potency [1] | Potency [2] | outcome [3] inactive [at 12.7 µM] | Potency [4]

CCOC(=O)c1cnc2ccc(C(=O)OC)cc2c1Nc1ccccc1CC
inactive: Potency [1] | Potency [2] | Potency [3] | Potency [4]

CN(C)c1ccc(-c2[nH][nH]c(=O)c2NC(=O)c2ccccn2)cc1
inactive: Potency [1] | Potency [2] | Potency [3] | Potency [4]

O=C(/C=C/c1ccc(-c2ccccc2[N+](=O)[O-])o1)c1ccco1
inactive: Potency [1] | activation [2] 7.95% [at 17.1 µM, percent relative to cAMP agonist control] | Potency [3] | activity change, negative = inhibition [4] 9.73% [at 30.8 µM]

CCOC(=O)c1c(C)oc2c1c(C=NCCO)c(O)c1ccccc12
inactive: Potency [1] | activation [2] 10.2% [at 17.1 µM, percent relative to cAMP agonist control] | Potency [3] | activity change, negative = inhibition [4] 33.4% [at 30.8 µM]

Cc1cccc(C(=O)OCC(=O)c2ccc(CC(=O)N3CCOCC3)s2)c1C
inactive: Potency [1] | Potency [2] | Potency [3] | Potency [4]

Cc1occc1-c1nnc(SCC(=O)c2cc3ccccc3oc2=O)o1
inactive: Potency [1] | activation [2] -0.174% [at 17.1 µM, percent relative to cAMP agonist control] | Potency [3] | activity change, negative = inhibition [4] -0.143% [at 30.8 µM]

Cc1cccc(NC(=O)c2ccc(-n3cncn3)c([N+](=O)[O-])c2)c1
inactive: Potency [1] | activation [2] 2.79% [at 17.1 µM, percent relative to cAMP agonist control] | Potency [3] | activity change, negative = inhibition [4] -21.4% [at 30.8 µM] | activation [5] 23.9% [at 30.8 µM]

C=CCc1ccccc1OCCSc1nc(-c2ccc(C(C)(C)C)cc2)nc2cc(=O)[nH]n12
inactive: Potency [1] | Potency [2] | Potency [3] | Potency [4] | Potency [5]

Cc1ccc(C(=O)c2no[n+]([O-])c2C(=O)c2ccc(C)cc2)cc1
inactive: Potency [1] | Potency [2] | Potency [3] | Potency [4] | Potency [5]

NS(=O)(=O)c1ccc(NC(=O)c2cccc(N3C(=O)c4ccccc4C3=O)c2)cc1
inactive: Potency [1] | activation [2] 3.4% [at 17.1 µM, percent relative to cAMP agonist control] | Potency [3] | activity change, negative = inhibition [4] 2.18% [at 30.8 µM] | activation [5] 23.3% [at 30.8 µM]

CC(C)c1ccc(C2=CC(c3cccc(Cl)c3)n3ncnc3N2)cc1 (stereo unspecified)
inactive: Potency [1] | Potency [2] | outcome [3] inactive [at 12.7 µM] | Potency [4] | Potency [5]

Oc1ccc(NCc2ccccc2OCc2ccccc2F)cc1
inactive: Potency [1] | Potency [2] | Potency [3] | Potency [4]

CSc1cccc(NC(=O)Cn2nnc(C(=O)NCCc3ccccc3)c2N)c1
inactive: Potency [1] | Potency [2] | outcome [3] inactive [at 12.7 µM] | Potency [4] | Potency [5]

Cc1cc(Cl)ccc1OCCCC(=O)OCC(=O)c1c(N)n(C)c(=O)n(C)c1=O
inactive: Potency [1] | activation [2] 11.9% [at 17.1 µM, percent relative to cAMP agonist control] | Potency [3] | activity change, negative = inhibition [4] -16.7% [at 30.8 µM] | activation [5] 27.4% [at 30.8 µM]

Cc1cc(Cl)ccc1OC(C)C(=O)Nc1ccc(C(=O)Nc2ccccc2C(=O)O)cc1 (stereo unspecified)
inactive: Potency [1] | Potency [2] | Potency [3] | Potency [4] | Potency [5]

CCCCOc1c(Br)cc(/C=N/O)cc1OCC
inactive: Potency [1] | activation [2] 6.54% [at 17.1 µM, percent relative to cAMP agonist control] | Potency [3] | activity change, negative = inhibition [4] -12% [at 30.8 µM] | activation [5] 5.43% [at 30.8 µM]

CCN1CCc2c(sc(-n3cccc3)c2C(C)NC(=O)Nc2ccc(C(=O)OC)cc2)C1 (stereo unspecified)
inactive: Potency [1] | Potency [2] | Potency [3] | Potency [4] | Potency [5]
